# IP6K1 inh: inhibitors of human IP6K1 | hit rate 0.81% among 140,000 | activity change, % (series mostly up to about 58 µM) | IP6K1 kinase, ADP-Glo luminescence, 2 h; stronger effect = lower value | Q92551; in the data active = activity change below about -25%; note: % is set by controls: 0 for no effect and ±100 for the full control effect
#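 ADP-Glo luminescence measures ADP made by human IP6K1 during a 2 h RT reaction with ATP/IP6 (mix at 1.3 mM/130 uM); top library doses 57.5 and 19.1 uM final.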
# SNCA expr inhib: inhibitors of alpha-synuclein (SNCA) gene expression; hit rate 0.17% among 140,000; Potency, µM (titrated, usually from 57.2 µM), inactives show top-dose activity change, negative = inhibition, most hits filed as inhibitors; HEK-293 SNCA-luciferase knock-in, luminescence, 24 h; AID 1671194;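 note: potency is the fitted concentration of half-maximal effect; plate controls were DMSO cells for no effect and cell-free wells for full effect; nearly all actives have a fitted effect of over 45% in size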
# SNCA viab count: cell viability loss counter-screen; HEK-293-SNCA-luc viability, GF-AFC fluorescence, 24 h; Potency, µM (doses to about 57.1 µM), inactives show at the highest dose activity change, negative = cytotoxicity, usual class: cytotoxic; hit rate 0.12% among 150,000; AID 1671193;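 note: potency is the fitted concentration of half-maximal effect; 0% = DMSO-treated cells and -100% = medium-only wells without cells; nearly all actives have a fitted effect of over 30% in size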
#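 HEK-293-SNCA-luc cells (1500/well) plated 24 h, then exposed 24 h to a dilution series; GF-AFC added 30 min at 37C, fluorescence 405/540 nm; normalised to medium-only and DMSO wells, Hill fit.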
# KDM5B inh: blocks human KDM5B histone demethylase activity. KDM5B demethylase, FDH-coupled NADH fluorescence (FDH is formaldehyde dehydrogenase). Q9UGL1. Potency, µM (highest dose often 57.7 µM), most hits filed as inhibitors. hit rate 2.6% among 220,000; note: potency is the fitted concentration of half-maximal effect; 0% is about no effect; nearly all actives have a fitted effect of over 70% in size
# Target sequence (Q9UGL1 whole entry, looked up): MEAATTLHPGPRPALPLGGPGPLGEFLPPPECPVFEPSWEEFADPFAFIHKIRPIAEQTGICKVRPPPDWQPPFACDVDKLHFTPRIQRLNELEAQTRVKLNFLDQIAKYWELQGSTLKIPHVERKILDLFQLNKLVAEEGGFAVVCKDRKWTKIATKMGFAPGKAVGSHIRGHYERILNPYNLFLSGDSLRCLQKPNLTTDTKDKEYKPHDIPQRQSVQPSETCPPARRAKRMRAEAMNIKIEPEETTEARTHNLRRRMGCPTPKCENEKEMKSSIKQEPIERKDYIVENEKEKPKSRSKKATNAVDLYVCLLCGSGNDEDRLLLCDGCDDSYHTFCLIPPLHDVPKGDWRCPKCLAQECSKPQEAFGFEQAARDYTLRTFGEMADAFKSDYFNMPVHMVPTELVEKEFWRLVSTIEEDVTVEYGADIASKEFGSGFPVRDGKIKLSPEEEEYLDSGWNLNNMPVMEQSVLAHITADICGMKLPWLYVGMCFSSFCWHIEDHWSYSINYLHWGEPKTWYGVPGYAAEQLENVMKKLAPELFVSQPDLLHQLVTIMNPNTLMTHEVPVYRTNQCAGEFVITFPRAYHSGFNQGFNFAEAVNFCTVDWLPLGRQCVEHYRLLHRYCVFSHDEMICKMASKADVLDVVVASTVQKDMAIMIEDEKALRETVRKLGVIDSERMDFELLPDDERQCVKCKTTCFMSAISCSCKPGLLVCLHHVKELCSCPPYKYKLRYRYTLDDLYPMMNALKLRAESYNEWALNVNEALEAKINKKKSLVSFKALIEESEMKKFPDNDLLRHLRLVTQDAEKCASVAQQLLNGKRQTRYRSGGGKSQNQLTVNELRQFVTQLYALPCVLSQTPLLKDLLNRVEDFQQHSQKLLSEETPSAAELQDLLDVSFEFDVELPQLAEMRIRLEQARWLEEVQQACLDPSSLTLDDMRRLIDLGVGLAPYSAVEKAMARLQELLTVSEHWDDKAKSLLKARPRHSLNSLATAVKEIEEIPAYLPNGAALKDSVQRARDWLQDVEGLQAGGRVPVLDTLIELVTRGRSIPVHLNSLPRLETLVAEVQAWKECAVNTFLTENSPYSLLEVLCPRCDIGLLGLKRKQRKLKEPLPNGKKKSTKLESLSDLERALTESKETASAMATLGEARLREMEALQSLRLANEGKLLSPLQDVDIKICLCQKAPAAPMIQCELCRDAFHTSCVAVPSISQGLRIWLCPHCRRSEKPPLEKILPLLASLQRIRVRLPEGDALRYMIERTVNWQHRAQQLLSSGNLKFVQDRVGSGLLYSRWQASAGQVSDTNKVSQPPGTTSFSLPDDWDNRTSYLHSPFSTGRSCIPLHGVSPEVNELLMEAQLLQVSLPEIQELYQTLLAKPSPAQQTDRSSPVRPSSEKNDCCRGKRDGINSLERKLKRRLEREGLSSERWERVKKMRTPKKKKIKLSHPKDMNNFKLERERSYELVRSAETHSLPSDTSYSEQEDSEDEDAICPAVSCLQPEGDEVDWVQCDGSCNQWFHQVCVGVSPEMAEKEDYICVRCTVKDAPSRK
#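 Coupled FDH/NAD⁺ fluorescence readout. KDM5BΔAP 200 nM final; compound titration, 10 min RT preincubation; substrate mix 12.5 µM H3K4me3, 25 µM 2-OG, 50 µM Fe(II), 100 µM ascorbate, 0.25 mM NAD⁺, 0.25 U/mL FDH; ΔRFU over 30 min.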
# * marks the source's active call; other numbers are inactive results; i = inactive; ? = inconclusive; . = not tested or not shown; [ ] = dose if it differs, or a comment. A selection: hits, their analogues and other compounds. The true share with any hit is near 2.8%. Unless noted, calls come from the whole dose curve; as a rule, active = well fitted curve in the direction sought with a large enough effect; inconclusive = small, poorly fitted or top-dose-only effect, or another doubt; inactive = no such curve, though single readings can be large; an effect the other way counts as inactive or inconclusive.
SMILES,IP6K1 inh,SNCA expr inhib,SNCA viab count,KDM5B inh
COC[C@@H]1CN(C(=O)c2cn3ccccc3n2)C[C@H]1c1nc(C)no1,-4,1%,2%,20µM*
Clc1cccc(CN2CC(CNc3cccnc3)C3(C2)CN(c2ccccc2)C3)c1 (configuration not stated),-2,?,-18%[87.6 µM],32µM*
COCc1ccc2c(c1)c(OC(C)(C)C(=O)NCCN1CCOCC1)nn2Cc1cccnc1,-5,7%,1%,i
O=C1COc2cc(S(=O)(=O)CCC(=O)N3CCN(C4CCCCC4)CC3)c(Cl)cc2N1,.,.,.,i
O=C([C@@H]1C[C@H](Oc2ccccc2)CN1C(=O)CN1CCCCCC1)N1CCOCC1,27,33%,-2%,i
COc1ccc(CCNC(=O)C2(C)CCOCC2)cc1,0,-19%[87.6 µM],9%[87.6 µM],i
COCCNC(=O)C1(C)CCCc2cnc(Nc3ccccc3)nc21 (configuration not stated),17,-2%[87.6 µM],-15%[87.6 µM],i
O=C(N1CCCCC1)N1CCN(C2CCNCC2)C(=O)C1,11,-1%,-4%,89µM*
CC(Cn1cccn1)Nc1ccc(-c2nc(-c3ccccc3F)no2)cn1 (configuration not stated),3,13%,-3%,28µM*
CCCc1noc(-c2ccn3c(CNC(=O)c4ccccc4OCC)nnc3c2)n1,45,0%,2%,10µM*
COc1ccccc1/C=C(\C)C(=O)c1c(C)cc(C)[nH]c1=O,.,.,.,i
O=C(NC1CCN(c2nc3ncccc3o2)CC1)c1ccccc1,-3,5%[87.6 µM],-15%[87.6 µM],35µM*
CC(C)NC(=O)c1ccc(Cl)cc1-n1cnnn1,.,.,.,i
CCC(C)[C@H](NC(=O)C1CCC(CNC(=O)[C@@H]2CCCN2C(=O)OC(C)(C)C)CC1)C(=O)O (some centres not stated),.,.,.,i
O=C(CN1CCN(c2ccccn2)CC1)Nc1cc(F)ccc1F,.,.,.,i
Cc1cccc2c(C(=O)N(C)C(C)Cc3ccccn3)cc(-c3cnc(N)nc3)nc12 (configuration not stated),12,-27%,-3%,32µM*
CC(NC(=O)CCC(=O)c1ccc(F)cc1)C(=O)N1CCN(c2ccccn2)CC1 (configuration not stated),1,-3%,-9%,?
CCOc1cc(C2CC(=O)Nc3c(-c4ccc(OC)cc4)csc32)ccc1OCC(N)=O (configuration not stated),.,.,.,i
Cc1cc2c(cc1C)CSC(c1cc(Br)ccc1O)SC2,.,.,.,i
COc1ccc(-c2cnc3[nH]cc(CC(=O)N4CCN(c5ccccn5)CC4)c3c2)cc1,-9,39%[87.6 µM],-22%[87.6 µM],28µM*
O=C(O)COCCN1CCN(C(c2ccccc2)c2ccc(Cl)cc2)CC1 (configuration not stated),10,-12%,-3%,.
O=C(NCc1ccc(Cl)nc1)c1ccc2cncn2c1,11,-26%[87.6 µM],4%[87.6 µM],35µM*
CN1CCC2(C1)CN(Cc1ccccc1)c1ccc(C(=O)Nc3ccn(C)n3)cc12 (configuration not stated),7,29%[87.6 µM],0%[87.6 µM],?
Cc1ccc(NC(=O)CSCc2cc(=O)n3ccsc3n2)cc1,.,.,.,i
COc1cc(-c2ccnc3nc(CC(C)C)nn23)cc(OC)c1OC,-3,7%,0%,18µM*
SMILES,IP6K1 inh,SNCA expr inhib,SNCA viab count,KDM5B inh
COc1cc(F)cc(-c2cccc(COc3cnc4c(ccn4CC(=O)O)c3)c2)c1,-6,48%[87.6 µM],1%[87.6 µM],35µM*
O=C(c1cccc(S(=O)(=O)Nc2ccccc2F)c1)N1CCc2sccc2C1,.,.,.,i
COc1ccc(-c2cc(C(=O)NC3CC3)c3c(C)nn(-c4ccccc4)c3n2)cc1,-7,114%,5%,79µM*
CCOc1ccc(C2CC(=O)n3nc(-c4ccc(C)cc4)nc3S2)cc1 (configuration not stated),5,-14%,0%,i
Cn1nc(C2CCN(C(=O)Cc3cccc(F)c3)CC2)c2c1CCOC2,-4,6%,5%,i
Cc1cn2nc(C(=O)NC3CCCCCC3)cc2c(N2CCSCC2)n1,-6,-25%,-1%,?
Cc1nc(CCNC(=O)c2ccccn2)cs1,.,.,.,i
O=[S+]1([O-])NCC2(CCCN(Cc3ccc(Cl)cc3)C2)Oc2ncccc21 (configuration not stated),18,-13%,-3%,79µM*
CCOC(=O)c1ccc(NC(=O)C2CC(=O)N(c3n[nH]c4ccccc34)C2)cc1 (configuration not stated),-1,-12%,5%,28µM*

# Screening results deposited in PubChem BioAssay by National Center for Advancing Translational Sciences (NCATS).
